Whole data set: some 33,000 sequences, median “E-score (dimensionless, -0.5 to 0.5)” near -0.058, cut for the highest 2% near 0.35. For the sample, the highest values were picked, then their nearest neighbours and some sequences at random.

Consider 86 sequences from the supplement of paper PMC4466236.

The assay deals with MvaT. In words: PBM 8-mer E-score (mean of HK and ME arrays) (E-score (dimensionless, -0.5 to 0.5)); higher = stronger relative binding preference. In short, it runs like this:
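Reported values are rank-based E-scores, taken as the mean of two universal arrays and parsed with a custom script. Each 8-mer score falls between -0.5 and 0.5. The arrays, ME and HK, were double-stranded 60-mers with a constant 25-mer primer region and a variable 35-mer region covering all 8-mers. They were probed, by an earlier protocol, with full-length P. aeruginosa MvaT carrying an N-terminal glutathione S-transferase fusion.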
Consider CGGTACCG, for which the “PBM 8-mer E-score” value was -0.0831.

On to GAATTAAC, for which the “PBM 8-mer E-score” value came to 0.256.

As to AGGTCCTG, the “PBM 8-mer E-score” value was -0.144.

AAAGCTGG: the “PBM 8-mer E-score” value was -0.0254.

As for GTATACAA, the “PBM 8-mer E-score” value is 0.319.

For the sequence AATTGCAA, the “PBM 8-mer E-score” value came out at 0.179.

Take CAAAGGTA: the “PBM 8-mer E-score” value is -0.113.

As for TAATATAA, the “PBM 8-mer E-score” value came to 0.463.

On to CTGATAAC, for which the “PBM 8-mer E-score” value came out at 0.136.

GTCCAATA: the “PBM 8-mer E-score” value amounted to 0.0714.

With CGCCCCTC, the “PBM 8-mer E-score” value is -0.202.

On to CTTACTTC, for which the “PBM 8-mer E-score” value came out at 0.208.

Take ATAACTAT: the “PBM 8-mer E-score” value is 0.388.

For the sequence CGGAGCCA, the “PBM 8-mer E-score” value is -0.2.

Turning to CCAATTAA, the “PBM 8-mer E-score” value was 0.306.

In the case of AAATCCCC, the “PBM 8-mer E-score” value amounted to -0.192.

Turning to AGTTGCAT, the “PBM 8-mer E-score” value worked out at 0.182.

In the case of CTATATAC, the “PBM 8-mer E-score” value is 0.377.

In the case of CCATATAC, the “PBM 8-mer E-score” value was 0.153.

Turning to GACAGAAC, the “PBM 8-mer E-score” value is -0.0903.

Consider TATAAATA, for which the “PBM 8-mer E-score” value came to 0.426.

Regarding CGTCCTCA, the “PBM 8-mer E-score” value amounted to -0.231.

On to AAGATTGG, for which the “PBM 8-mer E-score” value stood at 0.154.

For AACATATA, the “PBM 8-mer E-score” value came out at 0.419.

Regarding CGTCACCA, the “PBM 8-mer E-score” value was -0.18.

In the case of GGGTGCGA, the “PBM 8-mer E-score” value was determined as -0.091.

Consider TAAATTTA, for which the “PBM 8-mer E-score” value was 0.414.

For the sequence AATATTAT, the “PBM 8-mer E-score” value worked out at 0.445.

Turning to GGTTAAAC, the “PBM 8-mer E-score” value was found to be 0.0681.

As to ACTAACTG, the “PBM 8-mer E-score” value is 0.191.

As to AAAAATAA, the “PBM 8-mer E-score” value was 0.403.

On to AAGTAGAC, for which the “PBM 8-mer E-score” value was 0.0778.

As for AACTTACT, the “PBM 8-mer E-score” value was found to be 0.335.

As to CATTAGTA, the “PBM 8-mer E-score” value was 0.191.

For the sequence GAAGATGA, the “PBM 8-mer E-score” value was found to be -0.128.

For GAATAAAC, the “PBM 8-mer E-score” value came to 0.192.

Regarding CGTAATTA, the “PBM 8-mer E-score” value is 0.31.

For the sequence CAGGCTCG, the “PBM 8-mer E-score” value is -0.325.

In the case of ATAACTCG, the “PBM 8-mer E-score” value stood at 0.255.

For TCAATAAA, the “PBM 8-mer E-score” value was 0.22.

AGTTTTAA: the “PBM 8-mer E-score” value stood at 0.259.

Regarding CCCGGCCC, the “PBM 8-mer E-score” value is -0.325.

Take CAGGAGAG: the “PBM 8-mer E-score” value was -0.196.

On to ACTGCGAG, for which the “PBM 8-mer E-score” value was -0.0652.

For ACCCTTTC, the “PBM 8-mer E-score” value is -0.289.

On to CAGTTGAC, for which the “PBM 8-mer E-score” value was 0.0902.

Regarding ATATCTAG, the “PBM 8-mer E-score” value was 0.252.

Turning to ACACTAGT, the “PBM 8-mer E-score” value was determined as 0.258.

As to GCAGGCGC, the “PBM 8-mer E-score” value stood at -0.28.

Regarding GTAATGAC, the “PBM 8-mer E-score” value is -0.00906.

As to TAGGGCAA, the “PBM 8-mer E-score” value turned out to be -0.0392.

With ATAGAGAG, the “PBM 8-mer E-score” value is 0.188.

Turning to TAAGGGCA, the “PBM 8-mer E-score” value came out at 0.0358.

ACTTTATC: the “PBM 8-mer E-score” value was 0.105.

Consider GAGAGTAC, for which the “PBM 8-mer E-score” value is -0.0129.

As for AGAACTTA, the “PBM 8-mer E-score” value amounted to 0.256.

Regarding GTAATTTA, the “PBM 8-mer E-score” value was 0.388.

With CTAAATCA, the “PBM 8-mer E-score” value is 0.0639.

On to GCTTAACA, for which the “PBM 8-mer E-score” value was 0.0832.

In the case of ATTTTTAA, the “PBM 8-mer E-score” value worked out at 0.323.

In the case of AATTAATA, the “PBM 8-mer E-score” value was found to be 0.449.

AGAATAGA: the “PBM 8-mer E-score” value was 0.051.

As to AAACCCTT, the “PBM 8-mer E-score” value is -0.0425.

As for CCTGGCGC, the “PBM 8-mer E-score” value was -0.207.

Consider GAATATGA, for which the “PBM 8-mer E-score” value came to 0.19.

With ATAAATTA, the “PBM 8-mer E-score” value came to 0.42.

For the sequence CTAACTTA, the “PBM 8-mer E-score” value stood at 0.379.

For CATATATC, the “PBM 8-mer E-score” value came to 0.398.

With ACATTACC, the “PBM 8-mer E-score” value is 0.113.

Consider ACACATTG, for which the “PBM 8-mer E-score” value worked out at 0.113.

In the case of CCCTACAC, the “PBM 8-mer E-score” value was -0.212.

On to AGTAGATA, for which the “PBM 8-mer E-score” value stood at 0.202.

Regarding AAAGTAAC, the “PBM 8-mer E-score” value is 0.206.

With GCTTATGA, the “PBM 8-mer E-score” value amounted to -0.0922.

With AAACTAAA, the “PBM 8-mer E-score” value is 0.357.

On to ATCATATG, for which the “PBM 8-mer E-score” value came out at 0.241.

For the sequence ACTATTAT, the “PBM 8-mer E-score” value is 0.425.

With ACGAACGA, the “PBM 8-mer E-score” value was -0.115.

As for AATAGAGA, the “PBM 8-mer E-score” value was 0.217.

Take AACAACTC: the “PBM 8-mer E-score” value stood at 0.185.

For the sequence AATTGAGC, the “PBM 8-mer E-score” value is 0.0577.

As for CCATATAG, the “PBM 8-mer E-score” value is 0.084.

AGTACCGC: the “PBM 8-mer E-score” value was -0.108.

Turning to ATTATTGA, the “PBM 8-mer E-score” value came to 0.354.

On to GTGTTACA, for which the “PBM 8-mer E-score” value is 0.244.

For the sequence GCCTAAAA, the “PBM 8-mer E-score” value is -0.0431.
